Results from PubChem BioAssay (NCATS).
Active and inactive are the calls of the source. The call rests on the fitted dose curve; in most records, active means well fitted inhibition curve with a large enough effect; inconclusive means small, poorly fitted or top-dose-only effect; inactive means no such curve, though single readings can be large or run the other way.

assay: qHTS assay for measurement of the activity of small molecule inhibitors on Zika virus induced Caspase-3 activity in human astrocytoma cells (AID 1224859); details: SNB-19 ZIKV-induced caspase-3/7, luminescence, 6 h; series mostly up to 45.7 µM; activity change, negative = inhibition: at the top concentration;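 further: plate controls were ZIKV-infected untreated cells for no effect and uninfected cells for full effect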
Method in brief: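 Luminescence read-out (Caspase-Glo 3/7, 30 min RT) of caspase activity in SNB-19 cells infected 6 h with ZIKV, 2 FFU/cell, after 1 h compound pretreatment; % inhibition from induction normalised to uninfected (0%) and infected (100%) wells.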

SMILES | activity change, negative = inhibition
NC1CCN(c2nc3c(cc2F)c(=O)c(C(=O)O)cn3-c2ccc(F)cc2F)C1 (centres undefined) | 2.79% (inactive)
O=C(Nc1cccc(C2=NCCN2)c1)Nc1cccc(C2=NCCN2)c1 | -11.2% [at 20.5 µM] (inactive)
CCCCCCCCCCCCCC[N+](C)(C)Cc1ccccc1 | 56.2% (inactive)
C#C[C@]1(O)CC[C@H]2[C@@H]3CCC4=CC(=O)CC[C@@H]4[C@H]3CC[C@@]21CC | -7.05% (inactive)
NCc1ccccc1Sc1ccccc1CO | 11.7% (inactive)
OC[C@H]1O[C@@H]2O[C@H]3[C@H](O)[C@@H](O)[C@@H](O[C@H]4[C@H](O)[C@@H](O)[C@@H](O[C@H]5[C@H](O)[C@@H](O)[C@@H](O[C@H]6[C@H](O)[C@@H](O)[C@@H](O[C@H]7[C@H](O)[C@@H](O)[C@@H](O[C@H]8[C@H](O)[C@@H](O)[C@@H](O[C@H]1[C@H](O)[C@H]2O)O[C@@H]8CO)O[C@@H]7CO)O[C@@H]6CO)O[C@@H]5CO)O[C@@H]4CO)O[C@@H]3CO | -1.89% (inactive)
CCN(CC)CCOC(=O)C1(c2ccccc2)CCCC1 | -10.6% (inactive)
CCCCCCCCCCCCCCCCO | -8.99% (inactive)
O=C(CCCN1CC=C(n2c(=O)[nH]c3ccccc32)CC1)c1ccc(F)cc1 | 16% (inactive)
NC(=O)C1(N2CCCCC2)CCN(CCCC(=O)c2ccc(F)cc2)CC1 | -13.5% (inactive)
CC(O)Cn1cnc2c1c(=O)n(C)c(=O)n2C (centres undefined) | -15.7% (inactive)
COc1cc(C(=O)NCc2ccc(OCCN(C)C)cc2)cc(OC)c1OC | 17.4% (inactive)
CC[N+](C)(CC)CCOC(=O)C(O)(c1ccccc1)C1CCCCC1 (centres undefined) | 16% (inactive)
CCC1Nc2cc(Cl)c(S(N)(=O)=O)cc2S(=O)(=O)N1 (centres undefined) | -4.95% (inactive)
